PABP1 MLLE inh: inhibitors of PABP1 MLLE–PAM2 peptide binding, primary screen, biochemical, fluorescence polarization, FITC-PAM2, GST-MLLE; actives 0.36% (n = 360,000); AID 588489, 2011; inhibition, % at 20 µM; Polyadenylate-binding protein 1 (Homo sapiens), P11940; in the data active = inhibition above about 35%, passing the limit was not always enough;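 note: plate controls were DMSO wells with GST-MLLE for no effect and wells lacking GST-MLLE protein for full effect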
Target sequence (P11940 whole entry, looked up): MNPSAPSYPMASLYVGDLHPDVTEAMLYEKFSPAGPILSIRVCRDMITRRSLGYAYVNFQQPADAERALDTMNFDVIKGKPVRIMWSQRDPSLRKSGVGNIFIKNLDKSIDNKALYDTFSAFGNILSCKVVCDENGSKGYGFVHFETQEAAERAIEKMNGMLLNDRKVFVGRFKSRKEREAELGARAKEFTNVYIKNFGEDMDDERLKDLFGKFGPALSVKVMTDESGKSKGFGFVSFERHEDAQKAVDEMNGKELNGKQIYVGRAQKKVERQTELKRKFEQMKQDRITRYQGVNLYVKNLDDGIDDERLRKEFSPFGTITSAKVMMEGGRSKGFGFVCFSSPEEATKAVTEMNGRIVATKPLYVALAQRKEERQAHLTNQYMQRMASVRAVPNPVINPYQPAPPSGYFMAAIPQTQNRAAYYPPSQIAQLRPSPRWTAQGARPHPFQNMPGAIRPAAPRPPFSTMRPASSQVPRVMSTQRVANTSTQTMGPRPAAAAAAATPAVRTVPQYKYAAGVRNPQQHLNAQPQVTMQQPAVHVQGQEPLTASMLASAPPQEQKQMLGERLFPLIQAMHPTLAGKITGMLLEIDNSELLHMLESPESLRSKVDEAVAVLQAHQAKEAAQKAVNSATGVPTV
Efflux pump mplx: inhibitors of Candida efflux pumps in yeast, primary screen, S. cerevisiae, Nile Red, multiplex; S. cerevisiae Candida pump triplex; inhibition, % at 10 µM; actives 0.44% (n = 330,000);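 active = plate passing quality check with inhibition over a set limit, or well fluorescence over plate mean plus 4 SD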;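 note: Nile Red retained in pooled yeast measured as flow cytometry median fluorescence; 0% = buffer negative control and 100% = Enniatin B positive control; higher means more Nile Red kept so more efflux inhibition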
SUMO HTRF inh: inhibitors of in vitro SUMOylation cascade, primary screen, biochemical, HTRF, uHTS. actives 0.36% (n = 290,000). inhibition, % at 35 µM. AID 2006, 2009. SUMO-conjugating enzyme UBC9 (Homo sapiens), P63279. HTRF SUMOylation assay, SAE1/SAE2 + UBC9; in the data active = inhibition above about 50%, passing the limit was not always enough
eIF4H inh: human eIF4H binding inhibitors, primary screen, translation initiation inhibitor project, biochemical, uHTS, fluorescence polarization | actives 0.94% (n = 290,000) | Eukaryotic translation initiation factor 4H (Homo sapiens), Q15056 | eIF4H fluorescence polarization binding assay | inhibition, % at 35 µM;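 note: calls also rest on retests at 20 µM and on dose response follow-up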
PABP polyA inh: PABP poly(A) RNA binding inhibitors, primary screen, biochemical, fluorescence polarization, uHTS | inhibition, % at 35 µM | actives 1% (n = 290,000) | Polyadenylate-binding protein 1 (Homo sapiens), P11940;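 note: calls also rest on retests at 20 µM and on dose response follow-up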
ALR H2O2 inh: inhibitors of human ALR sulfhydryl oxidase, primary screen, biochemical, H2O2 detection, HRP-luminol luminescence, single point; purified ALR, DTT oxidation; actives 3.8% (n = 290,000); inhibition, % (concentration not given with the values); FAD-linked sulfhydryl oxidase ALR (Homo sapiens), P55789;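 active = mean replicate inhibition above about 79%, with every replicate also reaching it, limit read from the data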
* marks the source's active call; other numbers are inactive results. Shown are actives, neighbours in structure and some others; about 4.7% of the full set was active somewhere. Unless noted, the rule behind the calls is not given here.

Screening COCCC(=O)N1CCCC(C(=O)c2ccc(C(F)(F)F)cc2)C1 (configuration not stated) returned PABP1 MLLE inh 0.8, Efflux pump mplx 0.0, SUMO HTRF inh -6.7, eIF4H inh 0.6, PABP polyA inh -3.0 and ALR H2O2 inh -0.3.
`Cc1cc(=O)[nH]c(SCC(=O)Nc2cccc(S(=O)(=O)N3CCOCC3)c2)n1` gave PABP1 MLLE inh 10.8, Efflux pump mplx -0.3 and ALR H2O2 inh 13.8.
For COc1ccc(N2CCN(c3nc(=S)n(-c4ccccc4)c(C)c3C(C)=O)CC2)cc1 the results were PABP1 MLLE inh -14.2, Efflux pump mplx 0.1, SUMO HTRF inh 26.7, eIF4H inh 68.5*, PABP polyA inh 58.6* and ALR H2O2 inh 57.2.
Screening CC(=O)Nc1ccc(S(=O)(=O)Nc2nc(C)nc3sc4c(c23)CCC4)cc1 returned PABP1 MLLE inh 14.8, Efflux pump mplx -0.1, SUMO HTRF inh 14.5, eIF4H inh -6.4 and PABP polyA inh -0.5.
For Cc1cc2ncn(S(=O)(=O)c3ccc(F)cc3)c2cc1C the results were PABP1 MLLE inh 5.3, Efflux pump mplx -0.1, SUMO HTRF inh -0.1, eIF4H inh -0.5, PABP polyA inh -5.0 and ALR H2O2 inh 4.8.
CCOC(=O)N1CCC(N2C(=O)c3cc(C(=O)NC4CCCCC4)ccc3C2O)CC1 (configuration not stated) was read as PABP1 MLLE inh 1.7, Efflux pump mplx -0.1, SUMO HTRF inh 5.7, eIF4H inh -0.8, PABP polyA inh 0.6 and ALR H2O2 inh 94.0*.
`O=c1cc(CN2CCOCC2)c2ccc(O)c(O)c2o1` gave PABP1 MLLE inh 23.5, Efflux pump mplx 0.2, SUMO HTRF inh -15.3, eIF4H inh -4.5, PABP polyA inh 1.0 and ALR H2O2 inh 99.3*.
`COc1ccc(N2CCN(C(CNC(=O)C(=O)NCCCn3ccnc3)c3ccco3)CC2)cc1` (configuration not stated) gave PABP1 MLLE inh -5.6, Efflux pump mplx 0.1, SUMO HTRF inh 15.9, eIF4H inh 5.2, PABP polyA inh -4.8 and ALR H2O2 inh 83.4*.
For CCC(=Nc1ccc(N)cc1)C1=C(O)C(C(=O)OC)C(C)(C)CC1=O (configuration not stated) the results were PABP1 MLLE inh 17.1, Efflux pump mplx 0.0, SUMO HTRF inh 35.6, eIF4H inh 103.3*, PABP polyA inh 115.2* and ALR H2O2 inh 31.3.
For CC1=[N+](C)N(c2ccccc2)C(=O)C1N=Cc1ccccc1Cl (configuration not stated) the results were PABP1 MLLE inh 18.6, Efflux pump mplx -0.1, SUMO HTRF inh 7.1, eIF4H inh -6.3, PABP polyA inh 1.9 and ALR H2O2 inh 77.2*.
Screening CCCc1cc(=O)[nH]c(SCC(=O)N2CCN(S(=O)(=O)c3ccc(Cl)cc3)CC2)n1 returned PABP1 MLLE inh 10.4, Efflux pump mplx 0.0, SUMO HTRF inh 8.7, eIF4H inh 56.0* and PABP polyA inh -9.4.
O=C(Cn1ccc(NC(=O)OCc2ccccc2)nc1=O)NCCCn1ccnc1 was read as PABP1 MLLE inh 1.4, Efflux pump mplx 0.1 and ALR H2O2 inh 2.4.
`Cc1ccccc1-c1cc2nc(Oc3ccc4c(c3)OCO4)n(C)c(=O)c2s1` gave PABP1 MLLE inh 1.0.
For CCCC(=O)OCCNc1cc(Sc2nccn2C)c2nonc2c1[N+](=O)[O-] the results were PABP1 MLLE inh 17.9, Efflux pump mplx 0.1, SUMO HTRF inh 36.5, eIF4H inh 10.3, PABP polyA inh 5.0 and ALR H2O2 inh 96.6*.
Screening CC(C)c1ccc(-c2c(NCCc3ccccc3)c(=O)c2=O)cc1 returned PABP1 MLLE inh -6.7, Efflux pump mplx -0.1, SUMO HTRF inh 24.7, eIF4H inh 12.4, PABP polyA inh -2.3 and ALR H2O2 inh 5.0.
`Cc1cc(/C([O-])=C(/C(=S)Nc2ccc(F)cc2)[n+]2ccccc2)c(C)n1-c1ccc(F)cc1` gave PABP1 MLLE inh -23.2, Efflux pump mplx -0.3, SUMO HTRF inh 26.2, eIF4H inh 66.7*, PABP polyA inh 32.5 and ALR H2O2 inh -7.8.
`C=CC[C@@H](CC(=O)N[C@@H](CO)Cc1ccccc1)C(=O)N[C@H](C)COC(=O)[C@@H](CC=C)Cc1ccc(F)cc1` gave PABP1 MLLE inh 13.3, Efflux pump mplx 0.2 and ALR H2O2 inh 3.3.
For c1ccc(-c2nc(-c3ccco3)n3ccccc23)cc1 the results were PABP1 MLLE inh 36.8, Efflux pump mplx -0.4, SUMO HTRF inh 41.5, eIF4H inh inconclusive, PABP polyA inh -12.3 and ALR H2O2 inh 93.8*.
`Cc1ccc(C2c3[nH]c4ccccc4c3C[C@H]3C(=O)N(c4ccccc4C(=O)N4CCC[C@@H]4C(=O)O)C(=O)N23)cc1` (some centres not stated) gave PABP1 MLLE inh 6.8, Efflux pump mplx 0.1, SUMO HTRF inh 1.4, eIF4H inh 10.4, PABP polyA inh -3.7 and ALR H2O2 inh 98.2*.
For Cn1ncc(N=Cc2c(O)ccc3ccccc23)c1C(=O)N1CCOCC1 the results were PABP1 MLLE inh -29.9, Efflux pump mplx -0.3 and ALR H2O2 inh -8.9.
For CN(c1ccccc1)S(=O)(=O)c1cccc(NC(=O)c2ccc(Cl)c([N+](=O)[O-])c2)c1 the results were PABP1 MLLE inh 5.5, Efflux pump mplx 0.1 and ALR H2O2 inh 4.3.
CC(=O)Nc1ccc(NC(=O)CSc2nnc(C)c(=O)[nH]2)cc1 was read as PABP1 MLLE inh 32.5, Efflux pump mplx 0.1, SUMO HTRF inh 10.6, eIF4H inh 18.9, PABP polyA inh -2.5 and ALR H2O2 inh 98.3*.
For Cc1cc(C(=O)N2CCC2(C)C(=O)O)nn1C(C)(C)C (configuration not stated) the results were PABP1 MLLE inh 8.5.
`CCOc1cccc(CN2CCCC(CNC(=O)c3cccc(OC)c3OC)C2)c1` (configuration not stated) gave PABP1 MLLE inh 0.6, Efflux pump mplx 0.1, SUMO HTRF inh 6.4, eIF4H inh 5.8 and PABP polyA inh -2.6.
O=C(COC(=O)/C=C/c1ccc([N+](=O)[O-])cc1)NCC1CCCO1 (configuration not stated) was read as PABP1 MLLE inh -3.5, Efflux pump mplx 0.0, SUMO HTRF inh 5.7, eIF4H inh 6.6, PABP polyA inh 8.4 and ALR H2O2 inh 94.7*.

Screening results deposited in PubChem BioAssay by several laboratories.
